# Reference: PubChem BioAssay (NCI)
# This is part of a sample that, as a whole, favours compounds with a hit. Of some 79,000 tested, about 15% had one in any assay. Unmarked numbers belong to inactive results. Active and inactive are the calls of the source. Rule as the data show it: active = growth inhibition above about 70%; inactive = the rest.
# Key:
# [1] = NCI Yeast Anticancer Drug Screen. Data for the rad50 strain (AID 155);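 also: 0% = growth of vehicle-only cultures of the same strain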; conditions: S. cerevisiae rad50 strain growth inhibition, active compounds read high
# Outline: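 Inhibition values express reduced yeast growth in compound-treated cultures relative to vehicle-treated controls.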
# [2] = NCI Yeast Anticancer Drug Screen. Data for the mec2-1 strain (AID 157); conditions: S. cerevisiae mec2-1 strain, active compounds read high
# Outline: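 mec2-1 yeast strain, carrying an alteration in DNA damage repair or cell cycle control, was exposed to compounds; growth inhibition was measured relative to vehicle-treated controls.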
# [3] = NCI Yeast Anticancer Drug Screen. Data for the sgs1 mgt1 strain (AID 161);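 also: 0% = growth of cultures given vehicle only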; conditions: S. cerevisiae sgs1 mgt1 strain, active compounds read high
# Outline: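 This yeast growth screen uses a strain with defined DNA-repair lesions; compound-treated growth is compared with vehicle-treated growth.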
# [4] = NCI Yeast Anticancer Drug Screen. Data for the cln2 rad14 strain (AID 165);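 also: 0% = growth equal to vehicle treated cultures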; conditions: S. cerevisiae cln2 rad14 strain, active compounds read high
# Outline: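 Yeast carrying cln2 and rad14 alterations (cell cycle control and DNA damage repair) were exposed to compounds. Growth inhibition was measured against vehicle-treated controls.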
# [5] = NCI Yeast Anticancer Drug Screen. Data for the bub3 strain (AID 167); conditions: S. cerevisiae bub3 mutant strain, active compounds read high
# Outline: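 Steps: expose the mutant yeast strain to compound; grow alongside vehicle-treated cultures; measure growth; express inhibition against the vehicle cultures.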
# [6] = NCI Yeast Anticancer Drug Screen. Data for the mlh1 rad18 strain (AID 175); conditions: S. cerevisiae mlh1 rad18 strain growth inhibition, active compounds read high
# Outline: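 Growth inhibition of the yeast strain was measured after compound exposure and expressed relative to vehicle-treated controls. The strain carries defined defects in DNA damage repair.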
# [7] = at 5.0 µM (retest, dose inferred, filed as 0.5)
# [8] = at 50.0 µM (retest, dose inferred, filed as 5.0)
SMILES,"growth inhibition [1, 7]","growth inhibition [1, 8]",growth inhibition ([1]; at 50.0 µM),"growth inhibition [2, 7]","growth inhibition [2, 8]",growth inhibition ([2]; at 50.0 µM),"growth inhibition [3, 7]","growth inhibition [3, 8]",growth inhibition ([3]; at 50.0 µM),"growth inhibition [4, 7]","growth inhibition [4, 8]",growth inhibition ([4]; at 50.0 µM),"growth inhibition [5, 7]","growth inhibition [5, 8]",growth inhibition ([5]; at 50.0 µM),"growth inhibition [6, 7]","growth inhibition [6, 8]",growth inhibition ([6]; at 50.0 µM)
COc1c(Br)cc(/C=C/[N+](=O)[O-])cc1Br,98% (active),98% (active),92.4% (active),99% (active),99% (active),91.6% (active),98% (active),99% (active),89.8% (active),96% (active),97% (active),90.5% (active),99% (active),97% (active),88.2% (active),98% (active),98% (active),82.8% (active)
O=[N+]([O-])c1ccc(N2CCOCC2)c2c1no[n+]2[O-],98% (active),99% (active),90.9% (active),99% (active),100% (active),94% (active),94% (active),99% (active),89% (active),55%,99% (active),74% (active),91% (active),99% (active),92.2% (active),98% (active),99% (active),84.2% (active)
C1OCC2[CH2][Hg][S][Hg][CH2]C1O2,29%,95% (active),92.8% (active),34%,97% (active),94.8% (active),67%,98% (active),95.5% (active),19%,95% (active),92.6% (active),20%,96% (active),95.2% (active),36%,94% (active),91.3% (active)
COc1ccc(Br)c(/C=C/[N+](=O)[O-])c1,23%,90% (active),99.5% (active),11%,96% (active),99.7% (active),16%,82% (active),99.7% (active),0%,65%,11.7%,5%,92% (active),95.5% (active),6%,96% (active),87.8% (active)
CCCCCCCCCCC(=O)O.[Pb],-14%,2%,55.5%,-10%,6%,5.05%,-7%,9%,38.5%,-2%,-1%,14.2%,-1%,-4%,-16.1%,-5%,-12%,68.2%
CC1(C)N=C(N)N=C(N)N1c1ccc(OCCCCNC(=O)Nc2ccc(S(=O)(=O)F)cc2)c(Cl)c1,-3%,96% (active),98.3% (active),-2%,97% (active),99.3% (active),-1%,98% (active),99.4% (active),-4%,98% (active),97.3% (active),-3%,98% (active),98.8% (active),-2%,99% (active),99.1% (active)
CCC[CH2][Sn]([CH2]CCC)[S]CC(N)C(=O)O (configuration not stated),63%,98% (active),98.5% (active),67%,99% (active),98.5% (active),56%,95% (active),98.1% (active),49%,98% (active),98.1% (active),80% (active),99% (active),98% (active),62%,98% (active),97.9% (active)
ClC1=C(Cl)C2(Cl)C(Cl)CC1(Cl)C2(Cl)Cl (configuration not stated),0%,-1%,62%,-5%,-1%,40.5%,-3%,-24%,68.5%,0%,-9%,70.2% (active),0%,2%,1.4%,14%,2%,83.7% (active)
COc1cc(C2c3[nH]c4ccccc4c3[C@@H](Nc3ccc(C#N)cc3)[C@H]3COC(=O)N23)cc(OC)c1O (some centres not stated),19%,95% (active),73.8% (active),21%,91% (active),77.3% (active),-15%,61%,58.8%,-3%,57%,71.4% (active),-23%,70% (active),65.9%,21%,71% (active),50.8%
C[CH2][Sn]([F])([CH2]C)[CH2]C,8%,75% (active),86.6% (active),6%,92% (active),89.7% (active),9%,90% (active),88.6% (active),-6%,60%,64.2%,3%,76% (active),88.6% (active),5%,89% (active),88.3% (active)
ClC1CCCCC1[Se](Cl)(Cl)C1CCCCC1Cl (configuration not stated),34%,98% (active),99% (active),45%,100% (active),98.7% (active),12%,99% (active),99.5% (active),-15%,99% (active),97.9% (active),8%,99% (active),95.6% (active),43%,99% (active),98.8% (active)
C[C@]12CC[C@H](O)C[C@@H]1CC[C@@H]1[C@@H]2CC[C@]2(C)C(=O)/C(=C/O)C[C@@H]12,-1%,80% (active),54.5%,-1%,68%,97.1% (active),-1%,67%,87% (active),-15%,30%,96.5% (active),-4%,84% (active),95.7% (active),0%,61%,96.5% (active)
C=C1C(C)C2C(Cc3ccccc3)NC(=O)C23C(OC(C)=O)/C=C/C(C)(O)CC(C)C/C=C/C3C1O (configuration not stated),85% (active),98% (active),91.5% (active),94% (active),99% (active),92.5% (active),86% (active),99% (active),91.5% (active),86% (active),97% (active),90.7% (active),92% (active),99% (active),90.9% (active),95% (active),99% (active),89.4% (active)
O=C(O)c1cccc2cccc(C(=O)O)c12.[Hg],99% (active),99% (active),99.4% (active),100% (active),100% (active),99.5% (active),100% (active),99% (active),99.7% (active),99% (active),99% (active),98.5% (active),99% (active),99% (active),99.2% (active),99% (active),99% (active),99.6% (active)
CC(=O)[O][Sn]([CH3])([CH3])[c]1ccccc1,2%,78% (active),81.2% (active),3%,50%,82.8% (active),1%,92% (active),92.5% (active),-13%,77% (active),74.9% (active),-6%,83% (active),84.2% (active),3%,94% (active),96.3% (active)
Cc1cc(N(CCCl)CCCl)ccc1C1N(Cc2ccc(N(CCCl)CCCl)cc2Cl)CCCN1Cc1ccc(N(CCCl)CCCl)cc1Cl,81% (active),96% (active),97.8% (active),75% (active),96% (active),99.2% (active),57%,95% (active),98.2% (active),77% (active),93% (active),97.5% (active),74% (active),96% (active),97.7% (active),99% (active),93% (active),98.6% (active)
Cc1ccc2c(-c3ccccc3)c3ccccc3[s+]c2c1,2%,99% (active),99.5% (active),2%,100% (active),99.3% (active),6%,99% (active),99.5% (active),1%,99% (active),99% (active),-13%,99% (active),99.2% (active),1%,99% (active),99.2% (active)
CCC[CH2][Sn]([CH2]CCC)([O]C(=O)CCC(C)=O)[O]C(=O)CCC(C)=O,73% (active),98% (active),87% (active),80% (active),99% (active),91.7% (active),79% (active),99% (active),89.7% (active),74% (active),99% (active),90.3% (active),89% (active),99% (active),88.4% (active),81% (active),98% (active),91.7% (active)
CCCCCCCCCCCCCCCCCC[N+](C)(C)C (tested in a mixture with another compound),99% (active),99% (active),2.1%,98% (active),99% (active),13.1%,99% (active),99% (active),73.5% (active),78% (active),98% (active),13.2%,99% (active),97% (active),-1.15%,99% (active),99% (active),-2.5%
